# Compound activity as filed in PubChem.
# The entries come from a sample that favours hits as a whole.
# TDP1 cell noCPT: qHTS for Inhibitors of human tyrosyl-DNA phosphodiesterase 1 (TDP1): qHTS in cells in absence of CPT. DT40 Tdp1-/- hTDP1 cells, no CPT, ATP luminescence, 48 h. Potency, µM (series often up to 46.2 µM), for inactives: at the highest dose activity change, negative = growth inhibition, hits mostly inhibitors. actives 15% (n = 420,000); note: potency is the fitted concentration of half-maximal effect; nearly all actives have a fitted effect of over 55% in size
#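 Cells were dispensed at 400 per well, compounds added by pin tool, plates incubated ≥48 hr at 37 °C, then CellTiter-Glo added for 30 min at room temperature before luminescence reading. Line: DT40 Tdp1-/- complemented with hTDP1; camptothecin omitted.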
# ALOX12 inh: ALOX12 (human) lipoxygenase inhibition | P18054 | purified 12hLO, xylenol orange hydroperoxide absorbance | actives 1.1% (n = 580,000) | Potency, µM (titrated, usually from 108 µM), without a hit: at the top dose activity change, negative = inhibition, usual class: inhibitors; note: potency is the fitted concentration of half-maximal effect
# Target sequence (P18054 whole entry, looked up): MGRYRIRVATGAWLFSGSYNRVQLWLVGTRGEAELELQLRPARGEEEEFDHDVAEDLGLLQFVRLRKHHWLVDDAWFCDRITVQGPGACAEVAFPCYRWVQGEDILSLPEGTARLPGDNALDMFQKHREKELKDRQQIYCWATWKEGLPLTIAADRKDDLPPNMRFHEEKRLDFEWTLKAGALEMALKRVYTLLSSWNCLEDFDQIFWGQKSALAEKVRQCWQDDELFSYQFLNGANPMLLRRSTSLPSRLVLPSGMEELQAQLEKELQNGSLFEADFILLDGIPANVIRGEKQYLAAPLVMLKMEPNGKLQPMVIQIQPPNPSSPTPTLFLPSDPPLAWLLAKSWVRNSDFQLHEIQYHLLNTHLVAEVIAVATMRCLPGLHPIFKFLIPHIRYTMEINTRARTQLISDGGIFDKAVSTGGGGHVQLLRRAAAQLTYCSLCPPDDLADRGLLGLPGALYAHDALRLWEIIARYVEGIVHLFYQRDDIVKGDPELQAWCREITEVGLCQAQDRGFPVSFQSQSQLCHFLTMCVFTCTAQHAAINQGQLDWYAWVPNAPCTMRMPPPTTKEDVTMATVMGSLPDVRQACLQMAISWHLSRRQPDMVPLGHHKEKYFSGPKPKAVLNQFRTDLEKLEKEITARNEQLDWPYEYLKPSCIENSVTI
#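 Purified human 12hLO at 150 nM in 25 mM Hepes, 0.01% Triton X-100, pH 7.0, preincubated 15 min at room temperature with compound. Reaction started with 40 uM arachidonic acid, 30 min at room temperature. Hydroperoxide measured by Fe-xylenol orange, 573/405 nm absorbance ratio.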
# HT1080 IDH1KD tx: kills HT-1080 cells with IDH1 knockdown. HT-1080 IDH1 knockdown viability, ATP luminescence, 48 h. AID 686971. Potency, µM (titrated, usually from 46.1 µM), for inactives: at the top dose activity, negative = toxicity, usual class: cytotoxic. actives 2% (n = 360,000);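 note: potency is the fitted concentration of half-maximal effect; 0% = DMSO wells and -100% = cell-free medium wells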
#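 Assay cells: HT-1080 with IDH1 knockdown, 750 per well, RPMI/5% FBS. Exposure: 48 h at 37 °C following 2 h pre-incubation. Read: CellTiter-Glo luminescence; fitted concentration-response, curve class assigned.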
# DT40 TDP1 CPT: growth inhibition of DT40 Tdp1-/-;hTDP1 cells with camptothecin (screen for TDP1 inhibitors). chicken DT40 Tdp1-/-;hTDP1 cells + 20 nM CPT, ATP luminescence, 48 h. Potency, µM (doses to about 46.2 µM), without a hit: top-dose activity change, negative = growth inhibition, actives largely listed as inhibitors. actives 12% (n = 420,000). AID 686979; note: potency is the fitted concentration of half-maximal effect; nearly all actives have a fitted effect of over 55% in size
#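 Chicken DT40 Tdp1-/- cells stably complemented with human TDP1 were seeded at 400 cells/well in medium containing 20 nM camptothecin, exposed to pin-transferred compounds, and grown at 37 °C for at least 48 hr. Viability was read as ATP luminescence.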
# HT1080-NT tox: kills 2HG-producing HT-1080-NT fibrosarcoma cells. HT-1080-NT fibrosarcoma viability, CellTiter-Glo ATP luminescence, 48 h. Potency, µM (series often up to 46.1 µM), for the others: top-dose activity, negative = less viability, usual class: cytotoxic. actives 1.6% (n = 360,000);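 note: NT is the 2HG producing partner of a matched IDH1 knockdown line; potency is the fitted concentration of half-maximal effect; 0% = DMSO-treated cells and -100% = media-only wells without cells; nearly all actives have a fitted effect of over 55% in size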
#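 Fibrosarcoma NT cells, 750 per well in 5% FBS RPMI, were exposed to compound for 48 hours. Viability: CellTiter-Glo luminescence.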
# IL1B secr inh: inhibitors of inflammasome signaling (IL-1 beta secretion); actives 4.7% (n = 360,000); activity change, % at 57.5 µM; THP-1 LPS/ATP IL-1B secretion, AlphaLISA, 16 h; active compounds read low; in the data active = activity change below about -50%; inconclusive = mostly about -30% to -49%
#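 Secreted IL-1B measured by AlphaLISA bead assay after 16 h compound exposure of THP-1 cells; compounds (final up to 57.5 uM) added 1 h before LPS (250 ng/mL) and ATP (1.25 mM) stimulation; lower signal means less secretion.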
# Starred values were filed as active, the others as inactive; i = inactive; ? = inconclusive; nt = no result given; [ ] = remark or other dose. Unless noted, calls come from the whole dose curve; as a rule, active = well fitted curve in the direction sought with a large enough effect; inconclusive = small, poorly fitted or top-dose-only effect, or another doubt; inactive = no such curve, though single readings can be large; an effect the other way counts as inactive or inconclusive. Unless noted, % is set by controls: 0 for no effect and ±100 for the full control effect.
SMILES,TDP1 cell noCPT,ALOX12 inh,HT1080 IDH1KD tx,DT40 TDP1 CPT,HT1080-NT tox,IL1B secr inh
CCOc1ccc(CNS(=O)(=O)c2ccc3c(c2)CC(C)N3C(C)=O)cc1OC (stereo not drawn),11.6µM*,-1.3%,nt,13µM*,nt,nt
O=C(NCc1ccccc1)c1cc(C2CCCN(C(=O)c3ccc4c(c3)CCO4)C2)on1 (stereo not drawn),?,4.6%,-15.2%,?,-12.3%,-7.5
CC(NC(=O)CCCCCCN1C(=O)c2ccccc2C1=O)c1ccc2c(c1)CCCC2 (stereo not drawn),?,8.1%,-2.8%,23.1µM*,-0.3%,-9.6
CC(CC(=O)NCc1coc(-c2cccs2)n1)NC(=O)c1ccccc1 (stereo not drawn),nt,9.7%,nt,nt,nt,nt
N#CNC(=Nc1cccc(Cl)c1)Oc1ccccc1,-24.7%,142.7%,1.4%,?,-3.3%,0.0
COc1ccc(C(C(=O)NC2CCCCC2)N(C(=O)CCl)c2ccc(Cl)cc2)cc1 (stereo not drawn),-104.5%,nt,1.46µM*,1.03µM*,2.31µM*,-96.2*
COc1ccc(-c2cc(C(=O)NC(C)c3ccccn3)c3ccccc3n2)cc1OC (stereo not drawn),20.6µM*,?,0.2%,23.1µM*,-2.5%,-15.2
CCCN(CC1CCOC1)C(=O)Nc1c(F)cccc1F (stereo not drawn),nt,50.5%,nt,nt,nt,nt
COc1cc2c(cc1OC)-c1cc(N3CCc4ccccc43)nc(=O)n1CC2,?,0.0%,-10.4%,?,19.0%,-65.7*
CCc1cc2c(=O)[nH]c(N3CCCC3)nc2s1,-6.5%,-5.7%,9.4%,-0.5%,6.1%,-14.0
Cc1cccc(-c2cc(NC(=O)c3ccccc3C)n(-c3ccccc3)n2)c1,-25.6%,-13.5%,nt,?,nt,nt
Cc1nnc(SCC(=O)Nc2cccc(S(=O)(=O)N3CCCC3)c2)n1C1CC1,29.1µM*,-6.0%,4.9%,-13.5%,9.7%,-6.2
CCCc1nnc2c(N(C)S(=O)(=O)c3ccc(C)cc3)nc3ccccc3n12,23.1µM*,-27.4%,-11.7%,?,-3.6%,1.9
CN(CCC1CCCCN1C)Cc1cccc(C#N)c1 (stereo not drawn),nt,-4.3%,nt,nt,nt,nt
CCNc1c(NC(=O)c2cccc(OC)c2)c(=O)oc2ccccc12,nt,-3.7%,nt,nt,nt,nt
CCN(Cc1ccccc1)C(=O)Cn1c(=O)cc(C)c2c(C)nn(-c3cccc(F)c3)c21,20.6µM*,-29.7%,nt,18.4µM*,nt,nt
COc1cc(C(=O)CCN2CCC(c3ccccc3)C2)cc(OC)c1OC (stereo not drawn),5.8µM*,-14.8%,6.0%,4.61µM*,13.9%,-104.8*
COc1cc(O)ccc1-c1nc2ccc(Br)cn2c1Nc1ccccc1C,9.2µM*,-16.3%,nt,20.6µM*,nt,nt
COC(=O)C1=CN(CC(=O)NCc2ccccc2F)S(=O)(=O)N=C1C,nt,19.9%,nt,nt,nt,nt
COc1ccccc1N(CC(=O)NC1CCCC1)C(=O)c1oc(C(C)(C)C)cc1C,14.6µM*,0.0%,-19.0%,23.1µM*,-26.1%,-91.5*
CCN(CC)c1ccc(NC(=O)CN2C(=O)c3cccnc3Sc3ccccc32)c(C)c1,13µM*,-4.7%,nt,16.4µM*,nt,nt
COc1ccc(CNc2cc(C)nc3ccc(OC)cc23)cc1,20.6µM*,?,14.6µM*,?,?,-92.9*
CCOc1ccccc1CNC(=O)C1CCN(c2nnc(C)c3c(C)n(-c4ccc(C)cc4)nc23)CC1,13µM*,-14.2%,13µM*,5.8µM*,?,-96.2*
Cc1ccc([N+](=O)[O-])cc1NC(=O)Cc1ccc(F)cc1,0.6%,-1.1%,-7.0%,-14.2%,-12.7%,-16.1
Cc1nn(-c2cccc(Br)c2)c(C)c1[C@@H]1C=C[C@@H](NS(C)(=O)=O)C1,nt,11.2µM*,nt,nt,nt,nt
SMILES,TDP1 cell noCPT,ALOX12 inh,HT1080 IDH1KD tx,DT40 TDP1 CPT,HT1080-NT tox,IL1B secr inh
Cc1ccc2c(c1)N(C(=O)Cn1c(=O)n(CCC(C)C)c(=O)c3sccc31)CCO2,nt,-0.7%,nt,nt,nt,nt
CCC(Sc1nnc2c(n1)[nH]c1ccccc12)C(=O)Nc1ccccc1OC (stereo not drawn),20.6µM*,-0.9%,nt,?,nt,nt
Cc1c(C(=O)c2ccccc2)c2ccccn2c1CCC#N,29.7%,?,2.1%,-2.4%,-2.9%,-4.9
NC(=O)c1cc(S(=O)(=O)NCC2CCN(Cc3ccccc3F)CC2)cs1,nt,-2.2%,nt,nt,nt,nt
NC(=O)c1ccc(NC(=O)C2CC(=O)N(c3n[nH]c4cc(Br)ccc34)C2)cc1 (stereo not drawn),nt,8.9%,nt,nt,nt,nt
COc1c(C(=O)Nc2ccc(Br)cn2)ccc2ccccc12,-15.3%,11.4%,9.9%,-14.6%,12.5%,51.5
N#C/C(=C\c1ccc(-c2ccccc2F)o1)c1nc2ccccc2[nH]1,nt,24.3%,nt,nt,nt,nt
CCO[C@H]1OC(C(=O)N2CCCCCCC2)=C[C@@H](c2csc3ccccc23)[C@@H]1CCCO,-26.7%,21.7%,-13.0%,-28.3%,-9.8%,-9.6
COc1ccc2c(c1)CCc1c(C(=O)N3CC4(C)CC3CC(C)(C)C4)noc1-2 (stereo not drawn),?,9.5%,?,16.4µM*,?,-21.7
COc1ccc(CN2CCCC(CO)(CC3CC3)C2)c(F)c1 (stereo not drawn),nt,-8.7%,nt,nt,nt,nt
CCCCC[C@H](O)/C=C/[C@H]1CCC(=O)[C@@H]1CCCCCCC(=O)N1CCCCC1CO (stereo partly drawn),14.6µM*,1.4%,13µM*,23.1µM*,16.4µM*,-23.3
Cc1cn2nc(C(=O)NCc3cccnc3)cc2c(=O)[nH]1,nt,22.3%,nt,nt,nt,nt
CC(=O)N1NC(=Nc2ccccc2)SC1(C)C,16.4µM*,0.1%,-10.5%,?,0.0%,-75.1*
COC(=O)c1ccc(OCC(=O)NCCC2=CCCCC2)c(OC)c1,23.1µM*,5.9%,8.6%,?,-6.0%,-27.4
COc1ccc(Nc2cc3n(c(=O)n2)CCc2cc(OC)c(OC)cc2-3)cc1,?,?,-8.7%,-2.1%,-2.6%,-27.0
CCOc1ccc(NC(=O)c2c(NC(=O)c3ccncc3)sc3c2CCC(C(C)(C)C)C3)cc1 (stereo not drawn),20.6µM*,-5.9%,nt,?,nt,nt
CCCNC(=O)C1(C)CCN(C(=O)c2cc(C)nn2C(C)(C)C)C1 (stereo not drawn),1.4%,1.6%,15.7%,1.6%,20.0%,-12.7
O=C(CCN1CCC(c2ccccc2)C1)c1ccc2ccccc2c1 (stereo not drawn),nt,15.8µM*,nt,nt,nt,nt
O=C(O)c1ccc(N/N=C/c2ccc(C(F)(F)F)cc2)cc1,5.9%,?,-10.4%,1.5%,-8.9%,57.0
COC(=O)/C=C1\OC(C2CC2)c2ccccc21 (stereo not drawn),16.4µM*,-15.8%,9.3%,8.2µM*,6.6%,17.1
Cc1cccc(OCCc2noc(C3CN(C(=O)CCC4CCCC4)C3)n2)c1,nt,4.6%,nt,nt,nt,nt
Cc1cc(Oc2ccccc2)nc(NCc2ccccc2)n1,20.6µM*,15.4%,-17.4%,11.6µM*,-6.3%,38.1
CCS(=O)(=O)n1nc(-c2ccccc2)nc1NCc1ccco1,-13.8%,0.0%,-1.6%,-15.8%,-7.8%,-6.7
